# According to PubChem BioAssay (NCATS):
# Results filed as inconclusive are left out. Where a call stands in place of a potency, no number is given. Calls of active or inactive are those of the source. Calls come from the whole dose curve; as a rule, active = well fitted cell-killing curve with a large enough effect; inconclusive = small, poorly fitted or top-dose-only effect; inactive = flat fitted curve, though single readings scatter. Where a SMILES comes first, the peptide text is derived from it. [ ]: non-standard residue; d: D form. pGlu = O=C1CC[C@@H](C(=O)O)N1
# Experiment: qHTS of pediatric cancer cell lines to identify multiple opportunities for drug repurposing: Primary screen for Rh18 cells (AID 1347102); note: nearly all actives have a fitted effect of over 65% in size
# Conditions: Rh18 rhabdomyosarcoma viability, CellTiter-Glo luminescence, 48 h; series mostly up to 46 µM
# From the text: Drug repurposing or repositioning has been offered as a strategy for drug development in oncology programs. This approach has special potential for childhood cancers and other rare or orphan diseases, where the expected return on new drug development has been a disincentive to pharmaceuticals.
# In this project we exploit the poly-pharmacology of drugs to discover new indications via phenotypic screening of a panel of 19 well-characterized cell lines derived from solid tumors seen in children and adolescents. The goal is to identify approved drugs with previously unrecognized anticancer properties that has the potential to reveal new mechanisms and biological processes involved in carcinogenesis or drug resistance. We employed a titration-based paradigm (quantitative high-throughput screening or qHTS), where all compounds were tested at multiple concentrations for their effect on cell viability. Concentration-response curves (CRCs) were derived directly from the primary screen, and both potency and efficacy values were used to identify compounds with robust bioactivity profiles. We screened the NIH Chemical Genomics Center (NCGC) Pharmaceutical Collection (NPC) and Mechanism Interrogation Plate (MIPE) small molecule collections of approved and investigational compounds against these cell lines; and measured metabolically active cells after 48 hours of compound treatment as a proxy for cell viability.
# Assay Submitter: Nathalia J. Martinez, National Center for Advancing Translational Sciences, National Institutes of Health, Rockville, MD, USA; email: natalia.martinez@nih.gov
# [1] Shen, M et al. Quantitative high-throughput phenotypic screening of pediatric cancer cell lines identifies multiple opportunities for drug repurposing. Oncotarget 2017 Dec 19;9(4):4758-4772. PMID 29435139.
# The cells were obtained from University of North Carolina (UNC), Pediatric Preclinical Testing Program (PPT), and Coriell Institute (CI).
# qHTS cell viability assay:
# Cells were assayed in growth media at a density of 500-1,000 cells/well. Five microliters of cells were dispensed into 1,536-well, white, solid-bottom, TC-treated plates (Greiner Bio One) using a multidrop dispenser and incubated at 37 degrees C, 5% CO2, under a humidified atmosphere for 5 hours. Twenty-three nanoliters of compounds and controls (neutral control DMSO or positive control bortezomib at final concentration of 2.3 µM) were subsequently transferred by Kalypsys pintool. For primary screens, the MIPE collection was tested at 11-point dilutions (final concentrations range from 0.78 nM to 46 µM) and the NPC collection at 8-point dilutions (final concentrations range from 0.59 nM to 46 µM). Compounds tested in follow-up screens were assayed at 11-point dilutions. Cells were incubated for 48 hours, followed by addition of 3 µL of CellTiter-Glo (Promega). After a 15 min incubation at room temperature, samples were analyzed for luminescence intensity using a ViewLux High-throughput CCD imager equipped with clear filters.
# Potency is the fitted concentration of half-maximal effect.
Structure (SMILES),Potency,"activity change, negative = cytotoxic"
O=C(CCC1CCN(Cc2ccccc2)CC1)c1ccc2c(c1)NCCCC2,inactive,
C[N+]1(C)CCC(OC(=O)C(O)(c2ccccc2)C2CCCC2)C1 (stereo not given),inactive,
N[C@@H](Cc1cc(I)c(O)c(I)c1)C(=O)O,inactive,
c1ccc2c(c1)CCc1ccccc1N2,inactive,
CC(=O)[C@@]1(O)CC[C@H]2[C@@H]3C[C@H](C)C4=CC(=O)CC[C@]4(C)[C@H]3CC[C@@]21C,inactive,
CCC(C(=O)NC(=O)NC(C)=O)c1ccccc1 (stereo not given),inactive,
OC(CCCN1CCCCC1)(c1ccccc1)c1ccccc1,inactive,
O=C(O)c1cn(C2CC2)c2cc(Cl)c(F)cc2c1=O,inactive,
COC(=O)c1c(Cl)c(Cl)c(C(=O)OC)c(Cl)c1Cl,inactive,
CCOC(=O)CN1CCCC1=O,inactive,
CC1(C)O[C@@H]2C[C@H]3[C@@H]4CCC5=CC(=O)C=C[C@]5(C)[C@@]4(F)[C@@H](O)C[C@]3(C)[C@]2(C(=O)CO)O1,inactive,
O=C(C1CCCCC1)N1CC(=O)N2CCCc3ccccc3C2C1 (stereo not given),inactive,
COc1cc(C=O)ccc1O,inactive,
COCCc1ccccn1,inactive,
CC(=O)Nc1ccc(S(=O)(=O)Nc2cc(C)on2)cc1,inactive,
CC1CN(c2cc3c(cc2F)c(=O)c(C(=O)O)cn3-c2ccc(F)cc2F)CCN1 (stereo not given),,-0.484% [at 4.84 µM] (inactive)
Cc1nc2n(c(=O)c1CCN1CCC(C(=O)c3ccc(F)cc3)CC1)CCS2,inactive,
Cc1nc(N)nc(N)c1-c1ccc(Cl)c(Cl)c1,inactive,
OCc1cccnc1,inactive,
CCOc1c(N2CCOCC2)cnn(C)c1=O,inactive,

Structure (SMILES),Potency,"activity change, negative = cytotoxic"
CO/N=C(/C(=O)N[C@@H]1C(=O)N2C(C(=O)[O-])=C(C[n+]3ccn4ncccc43)CS[C@H]12)c1nsc(N)n1,inactive,
O=C1Nc2ccccc2C1(c1ccc(O)cc1)c1ccc(O)cc1,inactive,
CC1(C)S[C@@H]2[C@H](NC(=O)C(c3ccccc3)S(=O)(=O)O)C(=O)N2[C@H]1C(=O)O (stereo not given in full),inactive,
C/C(=C(/OCCOc1ccc(Cl)cc1)c1ccc(Cl)cc1Cl)n1ccnc1,inactive,
CN1CCN(N)CC1,inactive,
Cc1[nH]cnc1-c1ccc(Cl)cc1,inactive,
COCCc1ccc(OCC2CO2)cc1 (stereo not given),inactive,
CCCc1ccc(OCC(=O)N2CCN(C(=O)COc3ccc(CCC)cc3OC)CC2)c(OC)c1,inactive,
COc1ccc(OC(=O)N(CC(=O)O)Cc2ccc(OCCc3nc(-c4ccccc4)oc3C)cc2)cc1,inactive,
CCC(=O)O[C@]1(C(=O)COC)[C@@H](C)C[C@H]2[C@@H]3CCC4=CC(=O)C=C[C@]4(C)C3(F)[C@@H](O)C[C@@]21C (stereo not given in full),inactive,
O=C1Nc2cc(Cl)ccc2Oc2ccccc21,inactive,
CCOC(=O)[C@H](CCc1ccccc1)N[C@@H](C)C(=O)N(CC(=O)O)C1Cc2ccccc2C1,inactive,
O=C(O)/C=C(\CC(=O)O)C(=O)O,inactive,
C[C@]12CCC(=O)C=C1CC[C@@H]1[C@@H]2[C@@H](O)C[C@@]2(C)[C@H]1CC[C@]2(O)C(=O)COC(=O)CCC(=O)O,inactive,
O=C1c2ccccc2CCc2ccccc21,inactive,
CCCCNc1ccc(C(=O)OCCN(CC)CC)cc1,inactive,
CCNC(=O)[C@@H]1CCCN1C(=O)[C@H](CCCN=C(N)N)NC(=O)[C@H](CC(C)C)NC(=O)CNC(=O)[C@H](Cc1ccc(O)cc1)NC(=O)[C@H](CO)NC(=O)[C@H](Cc1c[nH]c2ccccc12)NC(=O)[C@H](Cc1cnc[nH]1)NC(=O)[C@@H]1CCC(=O)N1 ([pGlu]HWSYGLRP-NHEt),inactive,
CO[C@@H]1[C@@H](OC)[C@H](C)[C@@](O)(CC(=O)O)O[C@H]1[C@H](C)[C@H]1O[C@@]2(CC[C@@](C)([C@H]3CC[C@@](C)([C@@H]4O[C@@H]([C@H]5O[C@](C)(O)[C@H](C)C[C@@H]5C)C[C@@H]4OC4C[C@H](OC)[C@@H](OC)[C@H](C)O4)O3)O2)C[C@H](O)[C@H]1C (stereo not given in full),3.76 µM (active),
Nc1ccc(C(=O)N2CC3CC(CN(Cc4ccccc4)C3)C2)cc1,inactive,
CC(=O)N[C@@H](CCC(N)=O)C(=O)O,inactive,
